Out of some 2,400 compounds screened, about 580 (24%) were called active.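 Rule for the calls: active = activity change at or above the mean plus 3 SD of buffer wells without dofetilide, per plate; inactive = the rest.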 A selection follows.
biological target: Potassium voltage-gated channel subfamily KQT member 2 (Rattus norvegicus) (UniProt O88943); assay: KCNQ2 potentiation in CHO cells – cell-based, FluxOR thallium flux, counter-screen for hERG block protector project, confirmation (AID 1942); details: FluxOR thallium flux fluorescence, at 10 µM, hits give high values;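 note: normalized value minus buffer-control mean plus three SD of buffer wells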
Sequence (O88943 whole entry, looked up): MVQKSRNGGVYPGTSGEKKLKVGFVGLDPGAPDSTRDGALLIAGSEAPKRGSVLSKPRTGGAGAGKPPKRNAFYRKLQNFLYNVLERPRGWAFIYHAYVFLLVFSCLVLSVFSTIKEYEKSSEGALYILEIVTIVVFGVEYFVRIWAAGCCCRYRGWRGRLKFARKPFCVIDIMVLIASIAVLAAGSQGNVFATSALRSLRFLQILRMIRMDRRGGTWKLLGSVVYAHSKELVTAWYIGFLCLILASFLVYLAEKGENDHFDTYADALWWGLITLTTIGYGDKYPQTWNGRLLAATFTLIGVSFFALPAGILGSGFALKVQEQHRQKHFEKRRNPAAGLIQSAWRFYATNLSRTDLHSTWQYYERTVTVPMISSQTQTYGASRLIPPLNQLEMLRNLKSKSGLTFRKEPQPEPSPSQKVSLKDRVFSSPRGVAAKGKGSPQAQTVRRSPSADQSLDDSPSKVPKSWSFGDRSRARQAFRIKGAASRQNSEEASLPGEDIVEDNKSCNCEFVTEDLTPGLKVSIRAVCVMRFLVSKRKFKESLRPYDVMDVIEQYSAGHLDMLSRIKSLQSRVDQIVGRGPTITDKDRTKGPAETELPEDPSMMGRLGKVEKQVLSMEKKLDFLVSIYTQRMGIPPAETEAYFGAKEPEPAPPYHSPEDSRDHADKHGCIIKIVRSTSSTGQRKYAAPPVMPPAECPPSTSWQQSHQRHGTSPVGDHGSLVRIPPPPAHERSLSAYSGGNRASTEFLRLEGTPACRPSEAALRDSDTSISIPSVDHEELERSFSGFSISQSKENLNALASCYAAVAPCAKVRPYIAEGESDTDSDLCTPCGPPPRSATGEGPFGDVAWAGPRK

Row | Structure (SMILES) | activity change, less the hit threshold
1 | CC(C)OC(=O)c1c2nc3ccccc3nc2n2c1[nH]c(=O)c1ccccc12 | 83.4% (active)
2 | O=C(COc1nsnc1N1CCOCC1)Nc1ccc(Cl)cc1 | -17.5% (inactive)
3 | COc1cc(/C=C/C(=O)O)ccc1OS(=O)(=O)c1cc(C)ccc1C | -16.4% (inactive)
4 | CCC1(c2ccccc2)NC(=S)N(c2ccc(C)cc2)N1 (stereo not given) | 102% (active)
5 | CCOC(=O)CSc1nnc(NC(=O)c2ccc3c(c2)OCO3)s1 | -23.9% (inactive)
6 | C=CCN(c1ccc(C(=O)NC(C)C)cc1)S(C)(=O)=O | -16.8% (inactive)
7 | CCC[C@H]1COCCS(=O)(=O)N1Cc1ccc(Br)cc1 | -9.4% (inactive)
8 | COc1ccc(N2CCN(CC(O)COc3ccc(F)cc3)CC2)cc1 (stereo not given) | -24.2% (inactive)
9 | CCOc1ccc(C(=O)Nc2ccccc2C(=O)O)cc1 | -4% (inactive)
10 | O=C(COc1ccccc1[N+](=O)[O-])Nc1cc(Cl)ccc1C(=O)O | -11.3% (inactive)
11 | Cc1ccc(-c2nc3ccccc3c(=O)n2O)cc1 | 6.3% (active)
12 | CCN1C(=O)c2cccc3c(S(=O)(=O)NCC4CCCO4)ccc1c23 (stereo not given) | -21.6% (inactive)
13 | CCN(CC)C(=O)CN1C(=O)C2CC=C(Cl)CC2C1=O (stereo not given) | -12.3% (inactive)
14 | CC(C)Oc1c(Cl)cc(CNC(C)(C)CO)cc1Cl | -18.3% (inactive)
15 | CC(C)(C)n1nnnc1C(c1cccs1)N1CCN(Cc2ccccc2)CC1 (stereo not given) | -11.7% (inactive)
16 | O=C1CCN(S(=O)(=O)c2ccc(Cl)cc2)CCN1 | -21.6% (inactive)
17 | Cc1c(N2C(=O)/C(=C\c3ccccc3O)SC2=S)c(=O)n(-c2ccccc2)n1C | 68.6% (active)
18 | Cc1cc(SC#N)cc(C)c1NC(=O)CCl | 19.1% (active)
19 | Cn1nnnc1SCC(=O)Nc1ccccn1 | -5.9% (inactive)
20 | COC(=O)Nc1c(-c2ccccc2)nc2ccccn12 | -17% (inactive)
21 | CC1CCCCC1n1c(=S)[nH]c2ccccc2c1=O (stereo not given) | 6.6% (active)
22 | O=C(Nc1cccn(Cc2c(Cl)cccc2Cl)c1=O)c1ccccc1Cl | -24.1% (inactive)

Row | Structure (SMILES) | activity change, less the hit threshold
23 | CCOC(=O)C(=CNc1ccc(N2CCOCC2)cc1)C(=O)OCC | 0.3% (active)
24 | COc1ccc(OCC(=O)NNC(=O)C(=O)Nc2ccc(C)cc2)cc1 | -23.7% (inactive)
25 | C/C(=N\Nc1nc2ccccc2s1)c1ccc(Br)s1 | -5.9% (inactive)
26 | O=C(Nc1nnc(-c2ccccc2)o1)c1ccc(Cl)cc1 | -17.9% (inactive)
27 | C[n+]1ccccc1/C=C/c1c(F)cccc1F | -10.9% (inactive)
28 | CC1=C(C)CS(=O)N(c2ccc(S(N)(=O)=O)cc2)C1 (stereo not given) | -5.8% (inactive)
29 | Cn1cc(/C=C2\SC(=O)NC2=S)c2ccccc21 | -17.7% (inactive)
30 | CC(C(=O)N1CCN(c2ccc([N+](=O)[O-])cc2)CC1)N1C(=O)C2CC=CCC2C1=O (stereo not given) | -20.1% (inactive)
31 | COc1ccc(C(=O)CC(=O)C(=O)Nc2ccc(C)cc2Cl)cc1 | 10.2% (active)
32 | Cc1nn(C)c(C(=O)NC(=S)Nc2ccccc2Br)c1Cl | 11.8% (active)
33 | O=c1cc(O)c2sc(Nc3ccc(F)c(Cl)c3)nc2[nH]1 | -20.3% (inactive)
34 | COc1cc(OC)cc(C(=O)NC(=S)N(Cc2ccccc2)C(C)C)c1 | 31.3% (active)
35 | CCCCn1c(=S)[nH]c2ccccc2c1=O | 3.1% (active)
36 | Cc1ccc(S(=O)(=O)c2nnn3c2nc(N2CCOCC2)c2ccccc23)c(C)c1 | -20.7% (inactive)
37 | N#Cc1c(-c2ccco2)c2c([nH]c1=S)CCCC2 | -16.2% (inactive)
38 | O=c1c(O)c(-c2cccs2)oc2ccc(Cl)cc12 | 111% (active)
39 | Cc1ccccc1Cn1c(O)c(N=NC(=S)Nc2ccccc2F)c2ccccc21 | -20.7% (inactive)
40 | O=C(Nc1ccc(-c2csc(Nc3cccc(C(F)(F)F)c3)n2)cc1)c1ccccc1 | -23.8% (inactive)
41 | Cc1csc2ncc(C(=O)N3c4ccccc4CC3C)c(=O)n12 (stereo not given) | -9.8% (inactive)
42 | C/C(O)=C/c1nc2ccccc2[nH]c1=O | -16.5% (inactive)
43 | C=CCNC(=O)CC(=O)N/N=C/c1cccs1 | -10.2% (inactive)
44 | CC1=NN(C(=O)c2ccccc2Br)C(O)(c2ccc(Cl)cc2)C1 (stereo not given) | -27.3% (inactive)

Row | Structure (SMILES) | activity change, less the hit threshold
45 | Nc1nc2c(s1)CCCCCCCCCC2 | -3% (inactive)
46 | O=C(Cn1c(=O)c2cccn2c2ccccc21)NCCc1ccc(Cl)cc1 | -34.9% (inactive)
47 | CC(C)=CC(=O)OCC(=O)Nc1ccc(SC(F)F)cc1 | -15.7% (inactive)
48 | O=c1oc2ccccc2c2c1nc(C(F)(F)F)n2-c1ccccc1 | -18.1% (inactive)
49 | CC1=NN(C(=O)c2cc(C)nn2C)C(O)(C(F)(F)F)C1 (stereo not given) | -11.2% (inactive)
50 | O=C(Nc1cc(Cl)ccc1O)C1CC(c2ccccc2Cl)=NO1 (stereo not given) | -19.1% (inactive)
51 | CCCCn1c(-c2csc(C(C)C)c2)n[nH]c1=S | 6.8% (active)
52 | Cc1[nH]n(-c2cccc3ccccc23)c(=O)c1/C=N/c1sc2c(c1C#N)CCC2 | -0.6% (inactive)
53 | COc1ccc(NC(=S)NC(=O)c2ccc(Br)o2)cc1 | 11.8% (active)
54 | CCOC(=O)N1CCC(N2C(=O)c3ccccc3C2Nc2cccnc2)CC1 (stereo not given) | -1.9% (inactive)
55 | O=C1NC(=S)SC1=C1CCCCCC1 | 58.8% (active)
56 | O=c1ccn(Cc2ccc(F)cc2)c2ccnc(C(F)(F)F)c12 | -16.3% (inactive)
57 | COc1cc(S(=O)(=O)Nc2c(C)cc(C)cc2C)ccc1Cl | -20.6% (inactive)
58 | COC(=O)c1c(NC(=S)Nc2ccc(F)cc2[N+](=O)[O-])sc2c1CCCCC2 | 1.5% (active)
59 | Cc1cccc(NC(=O)CN2C(=O)S/C(=C\c3ccc(-c4cccc(C(=O)O)c4C)o3)C2=O)c1 | -15.3% (inactive)
60 | COc1cccc2cc(-c3nc4ccccc4[nH]3)c(=O)oc12 | -23.9% (inactive)
61 | Cc1ccc(C(C)C)cc1OCC(=O)Nc1ccc(N2CCCCC2)cc1 | -13.5% (inactive)
62 | Cc1c(C(=O)NN2CCN(C)CC2)cccc1[N+](=O)[O-] | -11.1% (inactive)
63 | Nc1cc(-c2ccc(Br)cc2)[nH]n1 | -23.7% (inactive)
64 | C=CCN(CC=C)C(=S)NC(=O)c1ccc(OC)cc1 | 10.1% (active)
65 | COC(=O)n1c(=S)oc2cc(Cl)ccc21 | -10% (inactive)

From PubChem BioAssay AID1942 (Johns Hopkins Ion Channel Center, 2009)
